Common to all, as to experiment: DAPPL (digital affinity profiling via proximity ligation, sequencing); 10 mM Tris-HCl pH 7.5, 50 mM NaCl, 1 mM DTT, 4% glycerol, room temperature, 30 min; GST-TFs on glutathione beads, 16-mer random dsDNA library, 0.1% formaldehyde crosslink after washing; high values mean tight binding
What all share (settings): protein: recombinant; tags: N-terminal GST; dsDNA, one strand shown

For one assay, the target named is T1, ELK1 (Homo sapiens, UniProt P19419 1-428).
T1 sequence: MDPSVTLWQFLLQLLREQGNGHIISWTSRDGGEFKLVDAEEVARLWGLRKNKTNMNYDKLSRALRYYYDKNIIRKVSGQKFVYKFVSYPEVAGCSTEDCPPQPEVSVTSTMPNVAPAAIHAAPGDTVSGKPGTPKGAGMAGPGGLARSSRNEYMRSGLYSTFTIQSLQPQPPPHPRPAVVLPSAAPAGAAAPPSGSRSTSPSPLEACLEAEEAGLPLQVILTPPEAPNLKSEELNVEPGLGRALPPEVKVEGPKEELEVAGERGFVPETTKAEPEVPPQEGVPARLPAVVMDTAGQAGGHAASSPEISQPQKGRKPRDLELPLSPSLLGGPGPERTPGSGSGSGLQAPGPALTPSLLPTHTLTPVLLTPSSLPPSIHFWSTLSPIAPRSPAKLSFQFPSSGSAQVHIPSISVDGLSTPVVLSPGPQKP
A digest of the protocol: (§1)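 Beads coated with glutathione captured GST-fused human transcription factors that had been expressed in yeast, and the factors were then given DNA barcodes and pooled with a tag-only sample. The pools were incubated with 200 nmole of a random double-stranded 16-mer DNA library in Tris/NaCl/DTT/glycerol buffer for 30 min at room temperature, washed, crosslinked with 0.1% formaldehyde and proximity-ligated with BsaI/T4 ligase at 37 °C for 1 h. PCR amplification and Illumina NextSeq500 sequencing came last. Binding signal is each hexamer's read frequency for a factor divided by its frequency for the tag-only sample.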

The next assay deals with T2, GABPA (Homo sapiens, UniProt Q06546 1-454).
T2 sequence: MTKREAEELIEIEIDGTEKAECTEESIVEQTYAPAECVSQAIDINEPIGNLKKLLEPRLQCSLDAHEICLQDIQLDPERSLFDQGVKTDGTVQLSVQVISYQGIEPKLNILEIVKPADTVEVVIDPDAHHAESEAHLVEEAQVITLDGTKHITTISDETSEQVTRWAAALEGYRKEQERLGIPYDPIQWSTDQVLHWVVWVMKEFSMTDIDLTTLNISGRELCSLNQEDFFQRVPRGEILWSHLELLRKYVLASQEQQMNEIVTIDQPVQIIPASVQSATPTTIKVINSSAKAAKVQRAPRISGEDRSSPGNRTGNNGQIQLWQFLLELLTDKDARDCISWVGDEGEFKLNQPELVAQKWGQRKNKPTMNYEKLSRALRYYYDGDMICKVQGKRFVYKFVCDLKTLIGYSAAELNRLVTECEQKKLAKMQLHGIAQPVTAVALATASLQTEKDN
A digest of the protocol:
as §1

A further assay concerns the target T3, ERG (Homo sapiens, UniProt P11308 1-479).
T3 sequence: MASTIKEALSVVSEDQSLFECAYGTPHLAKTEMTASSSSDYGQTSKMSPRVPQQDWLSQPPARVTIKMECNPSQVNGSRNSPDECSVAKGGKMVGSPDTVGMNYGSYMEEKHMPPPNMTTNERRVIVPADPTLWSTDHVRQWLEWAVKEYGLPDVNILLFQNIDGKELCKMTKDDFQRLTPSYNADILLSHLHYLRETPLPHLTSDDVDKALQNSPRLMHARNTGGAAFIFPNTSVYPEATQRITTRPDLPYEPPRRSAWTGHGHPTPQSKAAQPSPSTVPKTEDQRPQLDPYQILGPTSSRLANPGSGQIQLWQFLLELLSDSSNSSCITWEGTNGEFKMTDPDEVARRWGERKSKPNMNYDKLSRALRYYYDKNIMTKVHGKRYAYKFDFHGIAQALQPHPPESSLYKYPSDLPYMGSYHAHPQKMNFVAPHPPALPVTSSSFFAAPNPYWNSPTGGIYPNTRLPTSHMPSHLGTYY
Put shortly:
as §1

For another assay, the target named is ELF1 (Homo sapiens, UniProt P32519 1-619). Put shortly:
as §1

In the next assay the target is T4, EHF (Homo sapiens, UniProt Q9NZC4 1-300).
T4 sequence: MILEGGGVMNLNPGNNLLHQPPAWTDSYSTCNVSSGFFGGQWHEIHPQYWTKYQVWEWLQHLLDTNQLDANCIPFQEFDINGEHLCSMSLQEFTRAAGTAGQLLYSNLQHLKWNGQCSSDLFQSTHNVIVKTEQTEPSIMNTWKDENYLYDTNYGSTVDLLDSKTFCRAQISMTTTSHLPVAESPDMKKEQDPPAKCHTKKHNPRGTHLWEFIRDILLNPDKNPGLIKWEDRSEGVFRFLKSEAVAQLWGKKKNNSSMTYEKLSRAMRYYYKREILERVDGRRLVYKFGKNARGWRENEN
Put shortly: as §1

In another assay the target is SPI1 (Homo sapiens, UniProt P17947 1-270). A digest of the protocol:
as §1

For the next assay, the target named is T5, FEV (Homo sapiens, UniProt Q99581 1-238).
T5 sequence: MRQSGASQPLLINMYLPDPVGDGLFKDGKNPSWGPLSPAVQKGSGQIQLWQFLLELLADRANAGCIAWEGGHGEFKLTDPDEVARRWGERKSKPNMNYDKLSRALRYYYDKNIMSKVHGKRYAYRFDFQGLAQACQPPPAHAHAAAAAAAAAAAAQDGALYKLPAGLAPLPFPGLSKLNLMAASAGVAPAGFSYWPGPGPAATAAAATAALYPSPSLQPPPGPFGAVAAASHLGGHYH
Put shortly:
as §1

A further assay addresses ETV5 (Homo sapiens, UniProt P41161 1-510). A digest of the protocol: as §1
Another assay deals with ELF4 (Homo sapiens, UniProt Q99607 1-663). Put shortly: as §1
The target in another assay is T6, ELK4 (Homo sapiens, UniProt P28324-2 1-405).
T6 sequence: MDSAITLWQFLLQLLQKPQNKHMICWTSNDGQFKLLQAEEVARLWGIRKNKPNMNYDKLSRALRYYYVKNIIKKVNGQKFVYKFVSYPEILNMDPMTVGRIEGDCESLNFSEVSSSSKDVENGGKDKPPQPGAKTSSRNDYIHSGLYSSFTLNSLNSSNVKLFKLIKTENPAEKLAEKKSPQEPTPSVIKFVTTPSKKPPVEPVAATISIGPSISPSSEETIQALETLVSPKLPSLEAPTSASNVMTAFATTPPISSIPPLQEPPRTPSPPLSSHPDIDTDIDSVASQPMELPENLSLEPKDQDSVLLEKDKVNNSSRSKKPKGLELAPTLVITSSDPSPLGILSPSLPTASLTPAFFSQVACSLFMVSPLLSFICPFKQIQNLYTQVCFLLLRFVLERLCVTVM
A digest of the protocol: as §1

In the next assay the target is T7, ETV2 (Homo sapiens, UniProt O00321 1-342).
T7 sequence: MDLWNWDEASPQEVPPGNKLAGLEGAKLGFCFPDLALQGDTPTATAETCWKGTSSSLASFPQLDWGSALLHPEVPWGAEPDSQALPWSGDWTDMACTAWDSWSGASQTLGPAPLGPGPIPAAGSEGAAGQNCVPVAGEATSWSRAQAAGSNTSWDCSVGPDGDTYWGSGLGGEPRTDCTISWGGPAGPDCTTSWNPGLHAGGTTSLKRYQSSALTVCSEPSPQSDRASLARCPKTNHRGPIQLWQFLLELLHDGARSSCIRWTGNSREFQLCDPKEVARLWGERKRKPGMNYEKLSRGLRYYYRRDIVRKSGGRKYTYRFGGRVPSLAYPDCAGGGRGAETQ
Put shortly:
as §1

In the next assay the target is ETV1 (Homo sapiens, UniProt P50549 1-477). A digest of the protocol: as §1
The target in the next assay is T8, ERF (Homo sapiens, UniProt P50548 1-548).
T8 sequence: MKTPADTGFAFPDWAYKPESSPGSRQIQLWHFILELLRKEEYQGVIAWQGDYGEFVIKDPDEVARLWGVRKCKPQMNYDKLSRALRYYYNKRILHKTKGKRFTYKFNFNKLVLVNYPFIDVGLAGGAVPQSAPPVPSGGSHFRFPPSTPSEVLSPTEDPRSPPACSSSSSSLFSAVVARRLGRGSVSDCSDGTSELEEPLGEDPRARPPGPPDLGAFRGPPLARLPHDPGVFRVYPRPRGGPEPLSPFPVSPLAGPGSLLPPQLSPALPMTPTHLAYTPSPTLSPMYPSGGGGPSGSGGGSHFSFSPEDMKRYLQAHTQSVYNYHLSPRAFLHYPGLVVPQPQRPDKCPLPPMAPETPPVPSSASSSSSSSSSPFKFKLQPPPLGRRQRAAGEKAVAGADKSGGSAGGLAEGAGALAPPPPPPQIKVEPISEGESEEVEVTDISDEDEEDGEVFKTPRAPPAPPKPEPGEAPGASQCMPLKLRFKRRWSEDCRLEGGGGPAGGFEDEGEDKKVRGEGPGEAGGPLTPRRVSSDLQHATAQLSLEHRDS
Put shortly:
as §1

A further assay addresses T9, ETV3L (Homo sapiens, UniProt Q6ZN32 1-361).
T9 sequence: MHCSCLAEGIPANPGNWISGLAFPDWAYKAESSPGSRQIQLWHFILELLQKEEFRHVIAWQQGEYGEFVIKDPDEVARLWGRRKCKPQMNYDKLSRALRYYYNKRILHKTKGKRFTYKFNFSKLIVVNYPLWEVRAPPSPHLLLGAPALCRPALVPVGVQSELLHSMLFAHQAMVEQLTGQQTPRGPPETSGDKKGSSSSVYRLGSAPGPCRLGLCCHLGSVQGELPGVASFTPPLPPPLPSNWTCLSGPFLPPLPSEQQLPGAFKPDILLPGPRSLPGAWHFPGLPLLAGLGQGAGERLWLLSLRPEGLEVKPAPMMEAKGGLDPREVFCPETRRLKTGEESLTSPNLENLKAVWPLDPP
A digest of the protocol: as §1

In a further assay the target is T10, ETS2 (Homo sapiens, UniProt P15036 1-469).
T10 sequence: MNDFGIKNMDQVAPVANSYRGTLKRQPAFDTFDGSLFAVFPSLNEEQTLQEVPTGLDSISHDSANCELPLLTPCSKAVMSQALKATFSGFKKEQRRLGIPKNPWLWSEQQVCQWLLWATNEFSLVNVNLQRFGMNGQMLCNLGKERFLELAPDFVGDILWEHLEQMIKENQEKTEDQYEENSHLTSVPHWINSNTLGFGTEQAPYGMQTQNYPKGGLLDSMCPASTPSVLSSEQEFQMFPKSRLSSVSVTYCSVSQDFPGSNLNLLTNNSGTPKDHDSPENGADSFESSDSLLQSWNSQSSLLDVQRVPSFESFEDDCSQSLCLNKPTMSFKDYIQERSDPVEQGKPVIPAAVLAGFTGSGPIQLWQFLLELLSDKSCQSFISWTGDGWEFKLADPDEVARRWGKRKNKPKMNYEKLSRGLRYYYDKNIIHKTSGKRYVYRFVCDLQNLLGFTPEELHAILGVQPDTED
Put shortly: as §1

For another assay, the target named is T11, SPDEF (Homo sapiens, UniProt O95238 1-335).
T11 sequence: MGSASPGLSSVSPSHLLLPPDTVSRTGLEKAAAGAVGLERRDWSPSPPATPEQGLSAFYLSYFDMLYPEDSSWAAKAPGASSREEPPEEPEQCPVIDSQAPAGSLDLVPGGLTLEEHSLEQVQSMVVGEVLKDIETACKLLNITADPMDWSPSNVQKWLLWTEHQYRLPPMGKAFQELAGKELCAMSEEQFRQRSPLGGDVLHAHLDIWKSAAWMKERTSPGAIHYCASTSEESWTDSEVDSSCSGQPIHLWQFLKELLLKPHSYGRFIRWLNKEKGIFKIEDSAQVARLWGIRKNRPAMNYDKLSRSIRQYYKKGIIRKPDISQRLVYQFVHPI
Put shortly:
as §1

The next assay concerns the target T12, ETV7 (Homo sapiens, UniProt Q9Y603 1-341).
T12 sequence: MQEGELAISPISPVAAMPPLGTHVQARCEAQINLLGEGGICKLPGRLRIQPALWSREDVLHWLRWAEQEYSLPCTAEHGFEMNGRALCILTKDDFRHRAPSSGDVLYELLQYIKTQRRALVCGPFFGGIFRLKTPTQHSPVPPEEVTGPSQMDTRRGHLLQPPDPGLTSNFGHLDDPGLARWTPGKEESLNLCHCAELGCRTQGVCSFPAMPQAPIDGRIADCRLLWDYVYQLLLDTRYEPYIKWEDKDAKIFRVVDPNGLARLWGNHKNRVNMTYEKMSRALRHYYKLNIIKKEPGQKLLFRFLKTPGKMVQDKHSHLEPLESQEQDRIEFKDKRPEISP
A digest of the protocol: as §1

A further assay deals with T13, ETV3 (Homo sapiens, UniProt P41162-2 1-143).
T13 sequence: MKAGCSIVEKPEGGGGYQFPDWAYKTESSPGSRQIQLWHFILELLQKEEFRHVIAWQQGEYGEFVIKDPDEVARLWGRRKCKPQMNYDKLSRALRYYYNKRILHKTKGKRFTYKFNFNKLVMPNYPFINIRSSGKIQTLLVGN
A digest of the protocol: as §1

In another assay the target is ETV6 (Homo sapiens, UniProt P41212 1-452). A digest of the protocol:
as §1

These results are taken from paper PMC7862700, “An all-to-all approach to the identification of sequence-specific readers for epigenetic DNA modifications on cytosine”.

ELF4, sequence (Q99607 whole entry): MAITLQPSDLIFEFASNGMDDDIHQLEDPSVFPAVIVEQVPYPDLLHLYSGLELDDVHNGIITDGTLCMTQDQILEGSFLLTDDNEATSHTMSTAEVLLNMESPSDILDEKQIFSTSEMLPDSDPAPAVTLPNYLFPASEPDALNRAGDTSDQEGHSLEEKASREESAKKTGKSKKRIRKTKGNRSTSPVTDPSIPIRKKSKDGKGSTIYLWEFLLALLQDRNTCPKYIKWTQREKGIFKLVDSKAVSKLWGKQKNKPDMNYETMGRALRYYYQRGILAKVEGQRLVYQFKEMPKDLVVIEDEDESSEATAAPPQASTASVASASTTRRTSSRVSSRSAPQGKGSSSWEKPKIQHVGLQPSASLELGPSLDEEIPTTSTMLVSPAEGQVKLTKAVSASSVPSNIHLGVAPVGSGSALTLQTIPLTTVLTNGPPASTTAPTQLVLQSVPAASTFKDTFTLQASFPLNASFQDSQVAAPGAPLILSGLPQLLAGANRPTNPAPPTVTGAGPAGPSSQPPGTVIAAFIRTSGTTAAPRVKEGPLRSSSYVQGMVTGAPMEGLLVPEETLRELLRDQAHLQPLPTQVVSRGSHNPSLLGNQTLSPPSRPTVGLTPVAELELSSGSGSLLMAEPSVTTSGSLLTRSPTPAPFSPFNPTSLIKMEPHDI
ELF1, sequence (P32519 whole entry): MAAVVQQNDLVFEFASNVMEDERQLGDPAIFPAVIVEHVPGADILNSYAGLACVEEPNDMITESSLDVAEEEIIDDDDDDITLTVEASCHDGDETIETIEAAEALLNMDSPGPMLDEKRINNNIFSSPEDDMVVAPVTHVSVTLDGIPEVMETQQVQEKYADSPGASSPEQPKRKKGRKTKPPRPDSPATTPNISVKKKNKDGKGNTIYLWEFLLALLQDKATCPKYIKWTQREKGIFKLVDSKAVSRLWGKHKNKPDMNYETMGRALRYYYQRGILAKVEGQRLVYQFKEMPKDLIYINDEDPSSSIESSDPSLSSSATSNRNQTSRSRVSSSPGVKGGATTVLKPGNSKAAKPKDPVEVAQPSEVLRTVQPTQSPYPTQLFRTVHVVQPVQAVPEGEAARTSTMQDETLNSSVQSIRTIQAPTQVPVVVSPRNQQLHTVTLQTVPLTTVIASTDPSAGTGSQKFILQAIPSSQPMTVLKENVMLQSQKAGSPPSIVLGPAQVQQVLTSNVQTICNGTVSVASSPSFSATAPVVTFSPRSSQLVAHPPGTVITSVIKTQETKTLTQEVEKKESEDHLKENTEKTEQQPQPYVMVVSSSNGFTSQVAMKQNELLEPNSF
ETV1, sequence (P50549 whole entry): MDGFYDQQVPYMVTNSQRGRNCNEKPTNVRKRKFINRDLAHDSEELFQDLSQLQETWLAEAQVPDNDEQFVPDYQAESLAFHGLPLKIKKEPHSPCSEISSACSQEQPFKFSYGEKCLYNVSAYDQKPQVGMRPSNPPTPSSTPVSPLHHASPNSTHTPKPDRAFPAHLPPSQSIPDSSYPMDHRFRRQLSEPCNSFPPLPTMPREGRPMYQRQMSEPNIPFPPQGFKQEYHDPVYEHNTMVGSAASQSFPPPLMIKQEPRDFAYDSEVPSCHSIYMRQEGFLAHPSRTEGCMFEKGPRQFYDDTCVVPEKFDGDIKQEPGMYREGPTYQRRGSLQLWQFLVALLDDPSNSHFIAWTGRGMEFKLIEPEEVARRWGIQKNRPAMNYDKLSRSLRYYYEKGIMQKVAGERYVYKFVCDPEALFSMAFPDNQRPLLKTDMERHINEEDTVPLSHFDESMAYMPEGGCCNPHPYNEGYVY
ETV6, sequence (P41212 whole entry): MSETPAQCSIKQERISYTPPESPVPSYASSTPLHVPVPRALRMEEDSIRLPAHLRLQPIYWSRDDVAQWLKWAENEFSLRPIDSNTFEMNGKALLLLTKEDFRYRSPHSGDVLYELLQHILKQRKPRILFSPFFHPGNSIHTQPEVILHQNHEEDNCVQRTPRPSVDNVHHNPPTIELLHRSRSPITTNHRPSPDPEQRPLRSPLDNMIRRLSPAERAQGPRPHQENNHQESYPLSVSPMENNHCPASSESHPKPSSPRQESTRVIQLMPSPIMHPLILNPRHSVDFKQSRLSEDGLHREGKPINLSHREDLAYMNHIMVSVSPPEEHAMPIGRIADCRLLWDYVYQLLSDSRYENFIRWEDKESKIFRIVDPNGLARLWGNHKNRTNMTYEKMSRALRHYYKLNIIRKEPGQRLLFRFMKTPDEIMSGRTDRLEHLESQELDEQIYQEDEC
ETV5, sequence (P41161 whole entry): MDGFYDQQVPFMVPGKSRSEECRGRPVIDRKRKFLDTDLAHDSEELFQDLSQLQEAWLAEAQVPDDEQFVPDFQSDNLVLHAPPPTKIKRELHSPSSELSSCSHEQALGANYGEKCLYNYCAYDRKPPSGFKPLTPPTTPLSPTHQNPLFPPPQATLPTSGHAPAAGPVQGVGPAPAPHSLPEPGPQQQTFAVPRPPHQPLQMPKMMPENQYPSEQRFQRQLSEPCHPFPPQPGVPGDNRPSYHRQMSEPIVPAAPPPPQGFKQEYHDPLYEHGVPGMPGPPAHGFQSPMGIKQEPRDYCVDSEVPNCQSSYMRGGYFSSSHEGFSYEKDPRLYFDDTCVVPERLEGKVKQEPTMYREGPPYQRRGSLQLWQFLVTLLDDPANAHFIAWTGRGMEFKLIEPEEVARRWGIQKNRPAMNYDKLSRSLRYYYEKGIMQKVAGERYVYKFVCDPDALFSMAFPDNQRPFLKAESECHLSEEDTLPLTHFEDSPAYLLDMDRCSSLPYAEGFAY

Regarding TCATGT, the binding signal in the assay with ELK1 was 1.17 fold enrichment (6-mer frequency, TF over GST control); with GABPA it was 1.11 fold enrichment (6-mer frequency, TF over GST control); in the assay with ERG it was 1.1 fold enrichment (6-mer frequency, TF over GST control); in the assay with ELF1, 1.15 fold enrichment (6-mer frequency, TF over GST control); with EHF, 1.02 fold enrichment (6-mer frequency, TF over GST control); in the assay with SPI1 it was 1.15 fold enrichment (6-mer frequency, TF over GST control). Moreover, the binding signal with FEV was 1.05 fold enrichment (6-mer frequency, TF over GST control); with ETV5, 1.16 fold enrichment (6-mer frequency, TF over GST control); in the assay with ELF4 it was 1.1 fold enrichment (6-mer frequency, TF over GST control); with ELK4, 1.08 fold enrichment (6-mer frequency, TF over GST control); with ETV2, 1.15 fold enrichment (6-mer frequency, TF over GST control); with ETV1 it was 1.27 fold enrichment (6-mer frequency, TF over GST control). In addition, the binding signal in the assay with ERF was 1.13 fold enrichment (6-mer frequency, TF over GST control); in the assay with ETV3L, 1.15 fold enrichment (6-mer frequency, TF over GST control); with ETS2, 1.11 fold enrichment (6-mer frequency, TF over GST control); with SPDEF, 1.12 fold enrichment (6-mer frequency, TF over GST control); with ETV7 it was 1.15 fold enrichment (6-mer frequency, TF over GST control); with ETV3, 1.14 fold enrichment (6-mer frequency, TF over GST control). Moreover, in the assay with ETV6, the binding signal was 1.08 fold enrichment (6-mer frequency, TF over GST control).
